# According to paper PMC11995724, “Antibiotic target discovery by integrated phenotypic and activity-based profiling of electrophilic fragments” (Cell chemical biology, 2025):
# Hit rate of the full screen: of about 3,200 compounds, about 75 (2%) showed an effect of 50% or more. The list comes from a sample in which strong results are over-represented; it also holds similar structures and randomly drawn compounds.
# Tested on: T1, S. aureus MSSA476
# T1 construct: MSSA476
# Design: species or system S. aureus MSSA476 (TSB) or V. cholerae SAD30 (LB); 384-well bacterial growth screen at 25 uM, OD600 relative to DMSO control
# Settings: relative growth, OD600, TSB; 25 µM; inhibitor
row,SMILES,% of control remaining [%]
1,"CC(Cl)C(=O)N(Cc1nnc(-c2ccccc2Cl)o1)C1CC1 (stereo not shown) [5-B17, 2-chloro-N-{[5-(2-chlorophenyl)-1,3,4-oxadiazol-2-yl]methyl}-N-cyclopropylpropanamide]",92.5319
2,"CC(C)N(c1ccccc1)c1ccc(NC(=O)CCl)cc1 [6-I17, 2-chloro-N-{4-[phenyl(propan-2-yl)amino]phenyl}acetamide]",116.78
3,"O=C1C=CC(=O)N1c1ccc(Oc2ccccc2)cc1 [10-F17, 1-(4-phenoxyphenyl)-2,5-dihydro-1H-pyrrole-2,5-dione]",36.875
4,"N#CC(C(=O)CCl)=C1NC2=C(CCc3ccccc32)S1 [10-N10, 4-chloro-2-{1H,2H,4H,5H-naphtho[1,2-d][1,3]thiazol-2-ylidene}-3-oxobutanenitrile]",59.6875
5,"O=C(O)c1coc(C(=O)CCl)c1 [10-B07, 5-(2-chloroacetyl)furan-3-carboxylic acid]",79.6875
6,"CC(Cl)C(=O)N1CCCC(NS(=O)(=O)c2cccc(F)c2)C1 (stereo not shown) [7-C13, N-[1-(2-chloropropanoyl)piperidin-3-yl]-3-fluorobenzene-1-sulfonamide]",102.355
7,"Cc1cc(C(=O)CCl)c(C)n1-c1ccon1 [10-F06, 2-chloro-1-[2,5-dimethyl-1-(1,2-oxazol-3-yl)-1H-pyrrol-3-yl]ethan-1-one]",106.875
8,"CC1CCN(C(=O)CCl)c2cc(Cl)ccc2S1 (stereo not shown) [4-G16, 2-chloro-1-(7-chloro-2-methyl-2,3,4,5-tetrahydro-1,5-benzothiazepin-5-yl)ethan-1-one]",93.3778
9,"Cc1cc(C(=O)CCl)c(C)n1-c1ccc(Cl)c(Cl)c1 [10-D18, 2-chloro-1-[1-(3,4-dichlorophenyl)-2,5-dimethyl-1H-pyrrol-3-yl]ethan-1-one]",-0.3125
10,"O=C(CCl)NCC(=O)Nc1ccc(F)c(F)c1 [4-L16, 2-chloro-N-{[(3,4-difluorophenyl)carbamoyl]methyl}acetamide]",109.004
11,"CC(=O)N(C)Cc1ccc(C(=O)CCl)cc1 [10-H04, N-{[4-(2-chloroacetyl)phenyl]methyl}-N-methylacetamide]",111.875
12,"Cc1nn(-c2ccccc2)c(C)c1CN(C)C(=O)CCl [7-B03, 2-chloro-N-[(3,5-dimethyl-1-phenyl-1H-pyrazol-4-yl)methyl]-N-methylacetamide]",93.5636
13,"N#CC(=Cc1c(Cl)cccc1Cl)C(=O)NCCc1ccccc1 [8-B14, 2-cyano-3-(2,6-dichlorophenyl)-N-(2-phenylethyl)prop-2-enamide]",39.834
14,"CCCn1c(N)c(C(=O)CCl)c(=O)n(C)c1=O [10-H12, 6-amino-5-(2-chloroacetyl)-3-methyl-1-propyl-1,2,3,4-tetrahydropyrimidine-2,4-dione]",92.8125
15,"O=C(CCl)N1CCCSc2ccccc21 [4-E16, 2-chloro-1-(2,3,4,5-tetrahydro-1,5-benzothiazepin-5-yl)ethan-1-one]",116.627
16,"C=CC(=O)NCc1oc(CC)nc1C [3-P15, N-[(2-ethyl-4-methyl-1,3-oxazol-5-yl)methyl]prop-2-enamide]",86.7218
17,"NC(=O)CCc1ccc(C(=O)CCl)cc1 [10-I03, 3-[4-(2-chloroacetyl)phenyl]propanamide]",108.125
18,"COc1ccccc1NC(=O)c1ccc(NC(=O)CCl)cc1 [4-O17, 4-(2-chloroacetamido)-N-(2-methoxyphenyl)benzamide]",92.2344
19,"O=C(CCl)N[C@H](CO)Cc1ccccc1 [6-G20, 2-chloro-N-[(2S)-1-hydroxy-3-phenylpropan-2-yl]acetamide]",109.61
20,"CCN(Cc1ccc(C#N)cc1F)C(=O)CCl [5-H08, 2-chloro-N-[(4-cyano-2-fluorophenyl)methyl]-N-ethylacetamide]",105.282
21,"COc1ccc(OC)c(-c2csc(NC(=O)CCl)n2)c1 [4-H12, 2-chloro-N-[4-(2,5-dimethoxyphenyl)-1,3-thiazol-2-yl]acetamide]",86.8985
22,"Cc1ccc(-n2c(C)cc(C(=O)CCl)c2C)cc1C [10-B14, 2-chloro-1-[1-(3,4-dimethylphenyl)-2,5-dimethyl-1H-pyrrol-3-yl]ethan-1-one]",1.25
23,"CC(NC(=O)C(C#N)=Cc1cccc(Cl)c1Cl)c1ccccc1 (stereo not shown) [9-N04, 2-cyano-3-(2,3-dichlorophenyl)-N-(1-phenylethyl)prop-2-enamide]",0.5993

row,SMILES,% of control remaining [%]
1,"CC1CSc2ccc(Cl)cc2N(C(=O)CCl)C1 (stereo not shown) [5-J05, 2-chloro-1-(7-chloro-3-methyl-2,3,4,5-tetrahydro-1,5-benzothiazepin-5-yl)ethan-1-one]",95.4463
2,"O=C(CCl)c1cc2c3c(c1)CC(=O)N3CCC2 [10-G16, 6-(2-chloroacetyl)-1-azatricyclo[6.3.1.0,4,12]dodeca-4(12),5,7-trien-2-one]",130.938
3,"Cc1c(C#N)c(NC(=O)CCl)n(Cc2cccs2)c1C [4-C04, 2-chloro-N-{3-cyano-4,5-dimethyl-1-[(thiophen-2-yl)methyl]-1H-pyrrol-2-yl}acetamide]",108.623
4,"Cc1cc(C(=O)CCl)c(C)n1-c1ccc(OC(F)(F)F)cc1 [10-G04, 2-chloro-1-{2,5-dimethyl-1-[4-(trifluoromethoxy)phenyl]-1H-pyrrol-3-yl}ethan-1-one]",115.313
5,"CCOC(=O)c1[nH]c(C)c(C(=O)CCl)c1C [10-A10, ethyl 4-(2-chloroacetyl)-3,5-dimethyl-1H-pyrrole-2-carboxylate]",136.563
6,"O=C(CCl)Nc1cccc(NC(=O)c2ccccc2)c1 [6-A03, N-[3-(2-chloroacetamido)phenyl]benzamide]",76.1463
7,"CN1C=CC(=C(C#N)C(=O)CCl)C=C1 [10-G21, 4-chloro-2-(1-methyl-1,4-dihydropyridin-4-ylidene)-3-oxobutanenitrile]",112.5
8,"O=C(CCl)NCC1CCCN(C(=O)C(F)(F)F)C1 (stereo not shown) [7-N18, 2-chloro-N-{[1-(2,2,2-trifluoroacetyl)piperidin-3-yl]methyl}acetamide]",107.378
9,"Cn1cc(C(=O)CCl)nn1 [10-M19, 2-chloro-1-(1-methyl-1H-1,2,3-triazol-4-yl)ethan-1-one]",87.5
10,"CNS(=O)(=O)c1cc(NC(=O)CCl)ccc1C [6-M07, 2-chloro-N-[4-methyl-3-(methylsulfamoyl)phenyl]acetamide]",112.341
11,"CCOc1ccc(C(=O)C(C)Cl)cc1 (stereo not drawn) [10-G06, 2-chloro-1-(4-ethoxyphenyl)propan-1-one]",80.3125
12,"N#CCCSc1ccccc1NC(=O)CCl [6-N12, 2-chloro-N-{2-[(2-cyanoethyl)sulfanyl]phenyl}acetamide]",88.439
13,"CC(Cl)C(=O)NCCc1nnc2n1CCCCC2 (stereo not shown) [7-D09, 2-chloro-N-(2-{5H,6H,7H,8H,9H-[1,2,4]triazolo[4,3-a]azepin-3-yl}ethyl)propanamide]",92.3077
14,"Cn1cccc1C(=O)CCl [10-B04, 2-chloro-1-(1-methyl-1H-pyrrol-2-yl)ethan-1-one]",122.188
15,"CS(=O)(=O)Nc1ccc(C(=O)CCl)cc1 [10-D19, N-[4-(2-chloroacetyl)phenyl]methanesulfonamide]",28.125
16,"CC(Cl)C(=O)Nc1ccc(Cl)cc1Cl (stereo not shown) [4-L17, 2-chloro-N-(2,4-dichlorophenyl)propanamide]",92.9967
17,"O=C(CCl)c1ccc2c(c1)-c1ccccc1C2 [10-H17, 2-chloro-1-(9H-fluoren-3-yl)ethan-1-one]",1.875
18,"N#CC(C(=O)Nc1ccc(Cl)cc1)=C(S)Nc1ccccc1 [8-H22, N-(4-chlorophenyl)-2-cyano-3-(phenylamino)-3-sulfanylprop-2-enamide]",74.3568
19,"COc1ccc(C(=O)CCl)cc1Cl [10-D10, 2-chloro-1-(3-chloro-4-methoxyphenyl)ethan-1-one]",-0.3125
20,"CCc1nsc(N2CCN(C(=O)C(C#N)=Cc3ccco3)CC2)n1 [9-K05, 2-[4-(3-ethyl-1,2,4-thiadiazol-5-yl)piperazine-1-carbonyl]-3-(furan-2-yl)prop-2-enenitrile]",96.779
21,"Cc1cc(C(=O)CCl)c(C)n1Cc1cccs1 [10-D03, 2-chloro-1-{2,5-dimethyl-1-[(thiophen-2-yl)methyl]-1H-pyrrol-3-yl}ethan-1-one]",122.5
22,"Cc1ccc(C2CC(c3cccs3)=NN2C(=O)CCl)cc1 (stereo not shown) [4-I22, 2-chloro-1-[5-(4-methylphenyl)-3-(thiophen-2-yl)-4,5-dihydro-1H-pyrazol-1-yl]ethan-1-one]",118.533
23,"CC(=O)Nc1ccc(C(=O)CCl)cc1 [10-O12, N-[4-(2-chloroacetyl)phenyl]acetamide]",6.875
